These results are taken from PubChem BioAssay (NCATS).

Records with an inconclusive call do not appear. Calls of active or inactive are those of the source. Unless noted, the call rests on the fitted dose curve.

Assay [1] addresses Glucocorticoid receptor (Homo sapiens) (UniProt P04150). The experiment in a line: qHTS assay for small molecule agonists of glucocorticoid receptor signaling (AID 588532; active means well fitted curve in the direction sought with a large enough effect in the signal ratio, with a control signal flat; the % refers to the signal ratio;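 further: 100% = dexamethasone at 0.1 µM and 0% = DMSO only wells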). As to conditions: HeLa MMTV-bla, beta-lactamase ratio, agonist, 18 h; activation: stronger effect = higher value, percent of dexamethasone control, DMSO zero. In a few lines:
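Cells were plated and rested 3-5 h at 37 C, compounds were added in titration and incubated 18 h, then CCF4 substrate was loaded for 2 h at RT before reading blue/green fluorescence. EC50 came from Hill-equation fitting.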
In general terms: Quantitative high-throughput screening tests each substance at several concentrations.

For assay [2] the target is unchanged. The experiment in a line: qHTS assay for small molecule antagonists of glucocorticoid receptor signaling (AID 588533; active means well fitted inhibition curve with a large enough effect in the signal ratio, with a control signal flat, not every such curve was filed as active; the % refers to the signal ratio; further: on the % scale 0 is the no-effect control and ±100 the full control effect). In a few lines: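 Antagonist-mode qHTS: compound titrations added to GRE-bla HeLa cells, then dexamethasone 2 nM final; 18 h, 37 C. CCF4 FRET fluorescence normalized to dexamethasone and DMSO; IC50 from Hill fit.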
Assay [3] concerns the target Peroxisome proliferator-activated receptor delta (Homo sapiens) (UniProt Q03181). The experiment in a line: qHTS assay for small molecule agonists of peroxisome proliferator-activated receptor delta signaling (AID 588534).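 Further: 0% = DMSO basal wells and 100% = positive control agonist at 10 µM.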 In a few lines:
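Titration series tested in agonist mode on beta-lactamase reporter cells; 18 hrs at 37 C after a 5 hr pre-incubation. Readout: CCF4 fluorescence, 2 hrs RT. Hill equation gives EC50 and maximal response.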

Assay [4] in a line: qHTS assay for small molecule antagonists of peroxisome proliferator-activated receptor delta signaling (AID 588535; active means well fitted inhibition curve with a large enough effect in the signal ratio, with a control signal flat, not every such curve was filed as active; the % refers to the signal ratio;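 on max response: cells co-treated with a PPAR-delta agonist as stimulator during compound exposure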). The conditions noted are these: HEK293T PPARd-UAS-bla, beta-lactamase FRET ratio, 18 h; 460 nm channel. In a few lines:
(§1)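 Beta-lactamase reporter read-out (405 nm excitation, 460/530 nm emission) after CCF4 loading for 2 hrs at RT. HEK293T PPAR-delta-UAS-bla cells, 2% charcoal/dextran FBS, compounds for 18 hrs at 37 C. Hill fit gave IC50 and efficacy.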

The target of assay [5] is Peroxisome proliferator-activated receptor delta (Homo sapiens) (UniProt Q03181). The assay is described as above. In a few lines: as §1
Peroxisome proliferator-activated receptor delta (Homo sapiens), sequence (Q03181 whole entry, looked up): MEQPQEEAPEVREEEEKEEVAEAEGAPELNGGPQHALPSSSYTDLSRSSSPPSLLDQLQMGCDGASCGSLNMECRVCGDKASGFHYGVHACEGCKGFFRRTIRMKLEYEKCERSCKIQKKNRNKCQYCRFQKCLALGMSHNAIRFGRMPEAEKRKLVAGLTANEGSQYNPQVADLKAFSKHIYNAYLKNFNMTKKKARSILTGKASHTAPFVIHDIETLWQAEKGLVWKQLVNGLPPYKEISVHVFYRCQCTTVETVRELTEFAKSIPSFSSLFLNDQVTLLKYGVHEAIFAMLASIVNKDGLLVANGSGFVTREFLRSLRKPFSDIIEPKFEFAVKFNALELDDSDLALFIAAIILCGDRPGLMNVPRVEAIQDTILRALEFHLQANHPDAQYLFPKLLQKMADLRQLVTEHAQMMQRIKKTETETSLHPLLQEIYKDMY
For assay [6], the target named is Vitamin D3 receptor (Homo sapiens) (UniProt P11473). The experiment in a line: qHTS assay for small molecule antagonists of vitamin D receptor signaling (AID 588541).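 Further: receptor activated by calcitriol during compound treatment; series mostly up to about 77 µM; on the % scale 0 is the no-effect control and ±100 the full control effect.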 In a few lines: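 VDR-UAS-bla HEK293T cells in 2% charcoal-stripped FBS were stimulated with 1-alpha,25-dihydroxyvitamin D3 (3 nM final) plus compound for 16 h at 37 C. The beta-lactamase CCF4 readout was normalized to 50 nM agonist and DMSO, and Hill fits gave IC50.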
Vitamin D3 receptor (Homo sapiens), sequence (P11473 whole entry, looked up): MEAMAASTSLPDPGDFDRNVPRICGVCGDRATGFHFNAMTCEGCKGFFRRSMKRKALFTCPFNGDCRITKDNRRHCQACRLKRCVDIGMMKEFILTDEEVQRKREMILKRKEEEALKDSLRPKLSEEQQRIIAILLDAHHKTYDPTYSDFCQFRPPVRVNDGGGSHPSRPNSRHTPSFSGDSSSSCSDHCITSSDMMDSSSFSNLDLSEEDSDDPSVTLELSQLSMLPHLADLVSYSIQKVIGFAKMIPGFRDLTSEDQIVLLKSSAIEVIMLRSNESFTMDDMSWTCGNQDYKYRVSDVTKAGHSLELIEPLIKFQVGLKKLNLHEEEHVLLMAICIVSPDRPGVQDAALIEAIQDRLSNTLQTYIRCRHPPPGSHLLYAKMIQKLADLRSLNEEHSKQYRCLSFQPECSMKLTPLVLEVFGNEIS

Assay [7] shares this target. The experiment in a line: qHTS assay for small molecule agonists of vitamin D receptor signaling (AID 588543).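 Further: 0% = DMSO basal and 100% = reference agonist control.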 In a few lines:
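Agonist-mode beta-lactamase reporter: HEK293T VDR-UAS-bla cells in charcoal-stripped 2% FBS, compound series 16 h 37 C, CCF4 2 h RT. EC50 from Hill fit, scaled against DMSO and 50 nM calcitriol control.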

Assay [8] can be described thus: qHTS assay for small molecule agonists of retinoid X receptor alpha signaling (AID 588544).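 On activation: 0% = DMSO basal wells and 100% = reference agonist.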 As to conditions: HEK293T RXRa-UAS-bla, beta-lactamase reporter, 18 h; 530 nm emission.
The target in assay [9] is Retinoic acid receptor RXR-alpha (Homo sapiens) (UniProt P19793). The assay is described as above.
Retinoic acid receptor RXR-alpha (Homo sapiens), sequence (P19793 whole entry, looked up): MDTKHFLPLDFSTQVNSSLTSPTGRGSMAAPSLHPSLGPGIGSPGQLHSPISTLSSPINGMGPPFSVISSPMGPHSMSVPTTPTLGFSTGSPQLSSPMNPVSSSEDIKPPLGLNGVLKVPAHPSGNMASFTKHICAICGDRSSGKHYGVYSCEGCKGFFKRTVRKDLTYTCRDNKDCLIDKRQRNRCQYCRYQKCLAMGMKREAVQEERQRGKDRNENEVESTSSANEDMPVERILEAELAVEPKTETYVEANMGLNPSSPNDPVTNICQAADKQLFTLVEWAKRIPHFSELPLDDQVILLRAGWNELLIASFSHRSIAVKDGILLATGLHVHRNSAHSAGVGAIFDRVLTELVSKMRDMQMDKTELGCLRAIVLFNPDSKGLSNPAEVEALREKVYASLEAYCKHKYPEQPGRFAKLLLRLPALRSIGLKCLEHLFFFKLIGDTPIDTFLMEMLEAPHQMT
For assay [10], the target named is Thyroid hormone receptor beta (Homo sapiens) (UniProt P10828). The experiment in a line: qHTS assay for small molecule agonists of thyroid hormone receptor beta signaling (AID 588545).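 Further: 0% = DMSO only and 100% = 10 nM T3.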 In a few lines: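 Stimulation of a TR-driven beta-lactamase reporter was quantified in GripTite HEK 293 cells. Compound series ran for 18 hrs; curves were normalized to T3 and DMSO controls and fitted to yield EC50.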
Thyroid hormone receptor beta (Homo sapiens), sequence (P10828 whole entry, looked up): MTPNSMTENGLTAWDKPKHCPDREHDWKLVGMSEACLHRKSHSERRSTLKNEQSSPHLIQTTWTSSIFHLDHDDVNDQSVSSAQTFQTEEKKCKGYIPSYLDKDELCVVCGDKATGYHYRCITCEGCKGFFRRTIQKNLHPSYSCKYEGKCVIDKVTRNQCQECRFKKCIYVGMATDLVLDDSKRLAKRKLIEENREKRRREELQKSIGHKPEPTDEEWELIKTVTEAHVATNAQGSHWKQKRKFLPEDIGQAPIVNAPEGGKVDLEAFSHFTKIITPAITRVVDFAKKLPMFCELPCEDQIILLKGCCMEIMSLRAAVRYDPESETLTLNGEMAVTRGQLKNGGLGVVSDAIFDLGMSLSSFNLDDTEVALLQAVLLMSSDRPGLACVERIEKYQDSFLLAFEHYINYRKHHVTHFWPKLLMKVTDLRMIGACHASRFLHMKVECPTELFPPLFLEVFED

Assay [11] in a line: qHTS assay for small molecule antagonists of retinoid X receptor alpha signaling (AID 588546; active means well fitted inhibition curve with a large enough effect in the signal ratio, with a control signal flat, not every such curve was filed as active; the % refers to the signal ratio;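 further: cells stimulated with 9-cis-retinoic acid as agonist; on the % scale 0 is the no-effect control and ±100 the full control effect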). The conditions noted are these: HEK293T RXRa-UAS-bla, beta-lactamase ratio, antagonist mode; measured here: W530 green channel, cytotoxicity proxy. Summed up:
(§2)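 Beta-lactamase reporter inhibition, read as CCF4 fluorescence ratio (ex 405, em 460/530 nm) after 2 h at RT. HEK293T UAS-bla cells, 2500/well, were stimulated with 9-cis-RA at 500 or 100 nM final alongside test compound for 18 h at 37 C.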

Assay [12] concerns the target Retinoic acid receptor RXR-alpha (Homo sapiens) (UniProt P19793). Described as above. The conditions noted are these: HEK293T RXRa-UAS-bla, beta-lactamase ratio, antagonist mode. Summed up:
as §2

Assay [13] in a line: qHTS assay for small molecule activators of the p53 signaling pathway (AID 651743; active means well fitted activation curve with a large enough effect in the signal ratio, not every such curve was filed as active; the % refers to the signal ratio; further: series mostly up to about 92 µM; % of control where 0% means no effect). As to conditions: HCT-116 p53RE-bla, beta-lactamase FRET ratio, 16 h; activation: stronger effect = higher value. Summed up:
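Reporter: beta-lactamase driven by p53 response elements, stably integrated in HCT-116 cells. Cells seeded at 4,000/well, 5 h preincubation, compound (DMSO) 16 h at 37 C; B/G FRET substrate 2 h RT; fluorescence intensity read.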

Assay [14] in a line: qHTS assay for small molecule activators of the nuclear factor-kappa B (NF-kB) signaling pathway (AID 651749; active means well fitted activation curve with a large enough effect in the signal ratio; the % refers to the signal ratio; further: series mostly up to about 77 µM; % of control where 0% means no effect). As to conditions: NF-kB-bla ME-180 cells, beta-lactamase FRET ratio, 16 h; activation: stronger effect = higher value. In a few lines:
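NF-kB-bla ME-180 cells, 2,000/well; 23 nL compound or DMSO pinned; 16 hr, 37C/5% CO2; beta-lactamase FRET read-out.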

Assay [15] has as its target Peroxisome proliferator-activated receptor alpha (Homo sapiens) (UniProt Q07869). The experiment in a line: qHTS assay for small molecule agonists of the peroxisome proliferator-activated receptor alpha (PPARalpha) signaling pathway (AID 651778; active means well fitted curve in the direction sought with a large enough effect; an effect the other way counts as inactive or inconclusive; further: % of control where 0% means no effect). As to conditions: PathHunter PPARalpha complementation, chemiluminescence, 6 h; max response: stronger effect = higher value. In a few lines:
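Enzyme-fragment complementation assay in which ligand-bound PPARalpha translocates and forms an active enzyme that generates chemiluminescence. Cells were plated overnight, exposed to compound for 6 hr at 37 C, and then given detection reagent for 60 min at room temperature.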

Assay [16] can be described thus: qHTS assay for small molecule agonists of the antioxidant response element (ARE) signaling pathway measured by Nrf2-dependant transcriptional activity (AID 720636; active means well fitted curve in the direction sought with a large enough effect in the repeat runs; an effect the other way counts as inactive or inconclusive;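 further: HepG2 cells with an ARE-driven luciferase reporter; % of control where 0% means no effect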). Summed up: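 Nrf2-dependent transcription is measured in ARE-luc HepG2 cells: compound is applied for 16 hr at 37 C after a 6 hr attachment period, and luciferase activity is quantified by luminescence using ONE-Glo.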

The nature of assay [17]: qHTS assay for small molecule agonists of the antioxidant response element (ARE) signaling pathway measured by Nrf2-dependant transcriptional activity - cell viability counter screen (AID 720653; active means well fitted curve in the direction sought with a large enough effect in the repeat runs; an effect the other way counts as inactive or inconclusive; further: on the % scale 0 is the no-effect control and ±100 the full control effect). The conditions noted are these: ARE-bla HepG2 viability, CellTiter-Glo ATP luminescence, 16 h; max response: stronger effect = lower value. In a few lines: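 ARE-bla HepG2 cells treated with compounds for 16 h at 37C; this counter screen measures viability as intracellular ATP by CellTiter-Glo luminescence after 30 min at room temperature.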

Assay [18] can be described thus: qHTS assay for cell viability of HEK293 cells (AID 743288; active means well fitted curve in the direction sought with a large enough effect; an effect the other way counts as inactive or inconclusive; further: on the % scale 0 is the no-effect control and ±100 the full control effect; nearly all actives have a fitted effect of over 50% in size). The conditions noted are these: ATP luminescence (CellTiter-Glo), 18 h; max response: stronger effect = lower value. In a few lines: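 Readout is luciferase-coupled ATP content (CellTiter-Glo luminescence, 30 min room temperature) as a measure of metabolically competent cells. Parental HEK293 cells were plated 5 h or more before compound addition, then treated 18 h at 37 C.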

Assay [19] can be described thus: qHTS assay for cell viability of the p53RE-bla HCT-116 cell line (AID 743292; active means well fitted curve in the direction sought with a large enough effect; an effect the other way counts as inactive or inconclusive; further: on the % scale 0 is the no-effect control and ±100 the full control effect; nearly all actives have a fitted effect of over 55% in size). Summed up:
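ATP-based luminescence, 16 h compound exposure at 37 C, p53RE-bla HCT-116 cells at 4,000/well.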

In assay [20] the target is Nuclear receptor subfamily 1 group I member 2 (Rattus norvegicus) (UniProt Q9R1A7). The experiment in a line: qHTS assay for small molecule activators of the rat pregnane X receptor (rPXR) signaling pathway (AID 651751; call rule not given here; further: 0% is about no effect). As to conditions: rPXR reporter cells, luciferase (One-Glo), 24 h.
Nuclear receptor subfamily 1 group I member 2 (Rattus norvegicus), sequence (Q9R1A7 whole entry, looked up): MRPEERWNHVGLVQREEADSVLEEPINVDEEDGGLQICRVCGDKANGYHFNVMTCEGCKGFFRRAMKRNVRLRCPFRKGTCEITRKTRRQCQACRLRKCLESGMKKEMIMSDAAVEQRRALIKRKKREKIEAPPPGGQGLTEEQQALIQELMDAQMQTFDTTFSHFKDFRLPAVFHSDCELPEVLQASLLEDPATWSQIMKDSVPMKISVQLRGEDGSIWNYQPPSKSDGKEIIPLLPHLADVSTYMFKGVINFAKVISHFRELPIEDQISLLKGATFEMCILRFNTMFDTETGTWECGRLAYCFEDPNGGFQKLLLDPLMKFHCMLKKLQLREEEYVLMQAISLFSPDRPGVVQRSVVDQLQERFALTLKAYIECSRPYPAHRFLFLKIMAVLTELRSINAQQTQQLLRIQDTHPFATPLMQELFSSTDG
Assay [21] in a line: qHTS assay for small molecule activators of the human pregnane X receptor (PXR) signaling pathway (AID 720659; call rule not given here; further: 0% is about no effect).
Assay [22] can be described thus: qHTS assay for environmental chemicals that activate the Aryl hydrocarbon Receptor (AhR) signaling pathway (AID 651777; active means well fitted curve in the direction sought with a large enough effect; an effect the other way counts as inactive or inconclusive; further: % of control where 0% means no effect; nearly all actives have a fitted effect of over 15% in size). The conditions noted are these: 1A2-DRE human hepatoma cells, luciferase, 24 h; activation: stronger effect = higher value. Summed up:
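Reporter gene assay: hepatoma cells with DRE/CYP1A2-luciferase, 24 hr compound incubation at 37 C, 5% CO2, luminescence after One-Glo (30 min, RT).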

Glucocorticoid receptor (Homo sapiens), sequence (P04150 whole entry, looked up): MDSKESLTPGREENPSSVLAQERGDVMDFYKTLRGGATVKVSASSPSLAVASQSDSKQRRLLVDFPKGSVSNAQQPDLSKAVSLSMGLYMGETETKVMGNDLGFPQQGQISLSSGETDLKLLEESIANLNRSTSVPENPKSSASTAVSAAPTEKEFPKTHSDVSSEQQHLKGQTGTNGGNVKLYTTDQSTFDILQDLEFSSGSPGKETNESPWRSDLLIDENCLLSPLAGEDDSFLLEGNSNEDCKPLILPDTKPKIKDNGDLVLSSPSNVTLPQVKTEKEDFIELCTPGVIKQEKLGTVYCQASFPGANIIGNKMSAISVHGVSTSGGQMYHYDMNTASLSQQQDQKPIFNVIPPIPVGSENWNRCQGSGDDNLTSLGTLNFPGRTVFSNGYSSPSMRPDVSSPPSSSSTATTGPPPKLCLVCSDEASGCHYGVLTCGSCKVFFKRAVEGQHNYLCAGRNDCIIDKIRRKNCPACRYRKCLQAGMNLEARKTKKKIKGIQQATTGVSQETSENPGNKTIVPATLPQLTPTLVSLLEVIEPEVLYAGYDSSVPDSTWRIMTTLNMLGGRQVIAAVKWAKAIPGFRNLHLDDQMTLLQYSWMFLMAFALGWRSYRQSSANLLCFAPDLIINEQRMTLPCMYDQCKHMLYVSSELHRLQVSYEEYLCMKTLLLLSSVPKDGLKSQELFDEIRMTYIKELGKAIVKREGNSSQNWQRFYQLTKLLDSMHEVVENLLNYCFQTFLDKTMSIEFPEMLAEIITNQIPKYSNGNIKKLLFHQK
Peroxisome proliferator-activated receptor alpha (Homo sapiens), sequence (Q07869 whole entry, looked up, the tested form may be a part): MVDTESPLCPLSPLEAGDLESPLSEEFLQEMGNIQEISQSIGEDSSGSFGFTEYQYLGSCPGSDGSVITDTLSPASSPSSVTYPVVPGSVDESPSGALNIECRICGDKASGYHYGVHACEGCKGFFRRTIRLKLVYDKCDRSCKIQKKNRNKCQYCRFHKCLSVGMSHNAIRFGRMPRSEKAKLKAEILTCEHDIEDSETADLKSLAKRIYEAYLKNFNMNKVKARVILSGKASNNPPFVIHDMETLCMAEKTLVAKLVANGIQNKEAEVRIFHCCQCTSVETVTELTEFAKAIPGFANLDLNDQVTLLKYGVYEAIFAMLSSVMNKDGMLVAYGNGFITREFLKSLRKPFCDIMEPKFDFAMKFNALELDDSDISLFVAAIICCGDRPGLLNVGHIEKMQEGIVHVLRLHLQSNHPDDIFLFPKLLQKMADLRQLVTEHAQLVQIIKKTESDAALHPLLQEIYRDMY

Consider `c1ccc2c(c1)oc1ccccc12`, for which the activation is 0.193% (inactive) in [1], -2.47% (inactive) in assay [13] and -1.03% (inactive) in assay [14]. The Potency entry in [2], in assay [5], in assay [6], in [9], in [10] and in assay [16] was “inactive” each time. Moreover, the Potency result in [19] was “inactive”. Moreover, the call in assay [3], in [7] and in assay [21] was inactive. Also, the max response in [4] is 3.99%; in assay [8], -6.25%; in assay [11], -9.11%; in assay [12], 10.8% (inactive); in [15] it was 0.628% (inactive); in assay [17], -12.3% (inactive). For the same molecule, the max response was -8.74% (inactive) in assay [18] and -0.589% (inactive) in assay [20].
Turning to `C=C(C)C(=O)OCCOC(=O)C(=C)C`, the molecule was called inactive in assay [3].
For the molecule `CCCSC(=O)N(CCC)CCC`, the activation in assay [1] is -2.67% (inactive); in assay [13], 5.3% (inactive); in [22] it was 1.67% (inactive). Further, the Potency result in assay [2], in assay [5], in assay [6], in assay [9], in assay [10] and in assay [16] was “inactive” each time. Moreover, the Potency result in assay [19] is “inactive”. The call in [3], in assay [7] and in assay [21] was inactive. Besides, the max response in assay [4] is 26.4%; in [8] it was -0.108%; in [15], -0.593% (inactive); in assay [17], -2.88% (inactive); in [18], -7.74% (inactive); in [20], 1.18% (inactive).
For the molecule `CC1(C)[C@@H](C=C(Cl)Cl)[C@@H]1C(=O)OCc1cccc(Oc2ccccc2)c1`, the activation in assay [1] was 0.397% (inactive). Also, the result in [3] and in assay [7] was inactive.
